IMPase cell inh = membrane-permeable compound that blocks inositol monophosphatase; inhibition (IP1 accumulation), % at 46.1 µM; AID 901; CHO-M1 cells, IP1 accumulation, HTRF TR-FRET ratio; 120,000 tested, under 10 active; active means well fitted curve in the direction sought with a large enough effect in the signal ratio, not every such curve was filed as active; inconclusive means small, poorly fitted or top-dose-only effect, or a change in a side signal; inactive means no such curve, though single readings can be large or run the other way; the % refers to the signal ratio;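 further: cells stimulated with carbachol in lithium chloride buffer; plate controls were DMSO basal wells for no effect and reference inhibitor wells for full effect; higher means more IMPase inhibition seen as more IP1 and lower FRET ratio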
Target sequence (P97697 whole entry, looked up): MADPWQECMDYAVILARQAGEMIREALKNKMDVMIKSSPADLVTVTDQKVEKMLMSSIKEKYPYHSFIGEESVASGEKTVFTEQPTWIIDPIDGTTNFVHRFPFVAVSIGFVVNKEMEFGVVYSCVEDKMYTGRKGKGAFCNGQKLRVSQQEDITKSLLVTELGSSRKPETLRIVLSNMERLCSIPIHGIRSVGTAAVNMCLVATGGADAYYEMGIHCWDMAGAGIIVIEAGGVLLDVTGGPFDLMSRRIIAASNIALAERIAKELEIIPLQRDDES
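Seeded CHO-M1 cells were dosed with compound at up to 46 uM, stimulated with carbachol for 30 min, then lysed in IP-One detection reagents. Higher IP1 lowers the TR-FRET signal.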
ALDH1A1 inh = inhibitors of human aldehyde dehydrogenase 1A1. P00352. Purified ALDH1A1, NADH fluorescence, propionaldehyde substrate. 7.3% of 220,000 active. AID 1030. Potency, µM (series often up to 75.3 µM), without a hit: at the top dose activity, negative = inhibition, most hits filed as inhibitors; active means well fitted inhibition curve with a large enough effect, not every such curve was filed as active; inconclusive means small, poorly fitted or top-dose-only effect, or another doubt; inactive means no such curve, though single readings can be large or run the other way;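 further: potency means the concentration at half of the fitted maximal effect; plate controls were no enzyme wells and a reference inhibitor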
Target sequence (P00352 whole entry, looked up): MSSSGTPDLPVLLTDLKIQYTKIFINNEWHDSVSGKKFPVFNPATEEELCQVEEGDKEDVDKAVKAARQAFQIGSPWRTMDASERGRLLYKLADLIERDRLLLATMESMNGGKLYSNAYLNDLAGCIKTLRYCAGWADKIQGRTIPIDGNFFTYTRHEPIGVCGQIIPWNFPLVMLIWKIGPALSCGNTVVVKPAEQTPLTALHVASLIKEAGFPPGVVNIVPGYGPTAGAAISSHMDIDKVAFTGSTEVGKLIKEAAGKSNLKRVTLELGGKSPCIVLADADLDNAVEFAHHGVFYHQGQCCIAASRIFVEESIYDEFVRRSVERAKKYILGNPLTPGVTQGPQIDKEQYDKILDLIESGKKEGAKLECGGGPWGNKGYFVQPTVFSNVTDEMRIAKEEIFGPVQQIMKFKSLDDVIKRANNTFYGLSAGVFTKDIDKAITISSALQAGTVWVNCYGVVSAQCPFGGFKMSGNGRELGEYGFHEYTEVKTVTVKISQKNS
PNC inhibitor = blocks assembly of the perinucleolar compartment; PC3M PTB-GFP, PNC prevalence imaging, 16 h; active compounds read low; activity change (PNC), negative = inhibition, % at 10 µM; 3.1% of 140,000 active;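 active means readout at or below -70, meaning at least 70% loss of cells showing the perinucleolar compartment, a nuclear body marking cancer cells; inconclusive means readout between -30 and a set limit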;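 further: plate controls were DMSO wells for no effect and camptothecin positive control wells for full effect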
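Read-out is percentage of cells bearing a perinucleolar compartment, from automated 20x imaging of fixed, Hoechst-stained PC3M PTB-GFP cells. Cells were seeded 4 h, then exposed 16 h to compound (23 nl of library stock) in duplicate plates.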
HPGD block = inhibitors of human 15-hydroxyprostaglandin dehydrogenase (HPGD). purified HPGD, NADH fluorescence kinetic, PGE2 substrate. Potency, µM, for the others: top-dose activity change, negative = inhibition, hits mostly inhibitors. 4.3% of 150,000 active. AID 894; active means well fitted inhibition curve with a large enough effect, not every such curve was filed as active; inconclusive means small, poorly fitted or top-dose-only effect, or another doubt; inactive means no such curve, though single readings can be large or run the other way; further: potency means the concentration at half of the fitted maximal effect
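20 nM HPGD preincubated 15 min at room temperature with compound in 50 mM Tris-HCl pH 8, 0.01% Tween 20. Started with 1 mM NAD+ and 30 uM prostaglandin E2; NADH fluorescence (360/450 nm) read 5 times over 30-s intervals, last minus first.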
IMPase Li inh = IMPase inhibition in cells with lithium potentiation. AID 1457. CHO-M1 cells, IP1 TR-FRET (IP-One), carbachol + lithium. Potency, µM (titrated, usually from 59.4 µM), for inactives: top-dose activity, negative = IMPase inhibition, most hits filed as inhibitors. 0.35% of 210,000 active;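 further: IP1 builds up when IMPase is blocked and the TR-FRET signal falls; potency means the concentration at half of the fitted maximal effect; plate controls were basal vehicle for no effect and high inhibitor control for full effect; nearly all actives have a fitted effect of over 50% in size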
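CHO cells stably expressing M1 receptor (2000/well) were cultured 16–30 h, then exposed to compounds with a small lithium addition for 30 min at 37C. IP1 was measured by TR-FRET competition; AC50 from Hill fits.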
ALOX12 inhib = 12-hLO (ALOX12) enzyme inhibition; P18054; purified 12-hLO, xylenol orange hydroperoxide absorbance; Potency, µM (highest dose often 57.1 µM), for the others: at the highest dose activity change, negative = inhibition, usual class: inhibitors; 0.12% of 150,000 active; AID 1452; further: potency means the concentration at half of the fitted maximal effect; nearly all actives have a fitted effect of over 55% in size
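150 nM 12hLO, 25 mM Hepes pH 7.0 + 0.01% Triton X-100; cpd preinc 15 min RT; 40 uM arachidonic acid, 30 min RT; Fe-XO 30 min; A573/A405 ratio as read-out.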
* = called active by the depositor; ? = inconclusive; . = not tested or not shown; [ ] = remark or other dose. Sampled rows, rich in hits. Any-hit rate of the full collection: about 11%. Unless noted, the call rests on the fitted dose curve; in most records, active means well fitted curve in the direction sought with a large enough effect; inconclusive means small, poorly fitted or top-dose-only effect, or another doubt; inactive means no such curve, though single readings can be large; an effect the other way counts as inactive or inconclusive. Unless noted, on the % scale 0 is the no-effect control and ±100 the full control effect.

SMILES	IMPase cell inh	ALDH1A1 inh	PNC inhibitor	HPGD block	IMPase Li inh	ALOX12 inhib
CCc1ccccc1Nc1nc2ccccc2c2nncn12	-1	.	.	.	.	.
COC(=O)Oc1ccc(/C=N/NC(=O)CSCc2ccccc2Br)cc1OC	13	13µM*	?	-5%	54%[38.3 µM]	-8%
Cc1ccc2c(c1)NCC(C(=O)NC1CCCCC1)O2 (stereo unspecified)	2	-8%	?	13µM*	5%[38.3 µM]	-5%
O=C(O)c1ccc(-n2c(-c3ccc(Br)cc3)n[nH]c2=S)cc1	3	28µM*	?	?	0%[38.3 µM]	4%
O=C(c1ccco1)N1CCN(C(=O)c2ccccc2Oc2ccccc2)CC1	.	-4%	-112*	-1%	1%	0%
CC1CCCN(CCCNC(=O)CCn2nc(-c3ccccc3)ccc2=O)C1 (stereo unspecified)	13	22µM*	6	-14%	31%[38.3 µM]	-3%
Cc1nc(SCC(=O)OCc2ccccc2)c(C#N)c(-c2ccccc2)c1C(=O)Nc1ccccc1	-11[1.84 µM]	20µM*	8	-14%	14%[38.3 µM]	1%
Cc1cc(C)cc(NC(=O)CCCn2c3ccccc3c(=O)c3ccccc32)c1	-8	.	.	.	.	.
Cc1ccc(S(=O)(=O)N2CCCC2)cc1S(=O)(=O)N1CCCC1	0	18µM*	?	-11%	6%	0%
Cc1cccc(C(=O)NCC2CCCO2)c1 (stereo unspecified)	?	-1%	87	?	5%	5%
CCCCC(=O)NNC(=S)NC(=O)c1ccc(C)cc1	.	25µM*	.	.	8%	.
CN1CCCC2(CCN(C(=O)c3cccc(F)c3)CC2)C1	.	-4%	.	-2%	4%	-4%
O=C(CCS(=O)(=O)c1cccc2nsnc12)N1CC(=O)N(CCc2ccccc2)C(=O)C1	2	22µM*	?	-22%	10%	-1%
COc1cccc(Nc2nc3ccc(C(=O)c4ccccc4)cc3n3c(C)nnc23)c1	1	.	.	.	.	.
Cc1cc(C)nc(NC(=O)c2cc([N+](=O)[O-])cc([N+](=O)[O-])c2)n1	.	?	-113*	-3%	3%	0%
C[C@@H](N)/C(N)=N/O	.	-7%[13.5 µM]	.	-9%	7%	0%[11.4 µM]
COC(=O)CSC1=C(C#N)C(c2ccc(Cl)cc2)C(C(=O)OC)C(=O)N1 (stereo unspecified)	11	-8%	42	.	.	-9%
CCOC(=O)C1=C(c2ccccc2)NC(=O)NC1c1cc(Cl)c(O)c(OC)c1 (stereo unspecified)	.	11%	.	.	1%	.
CC(=O)C1=C(c2ccccc2)NC(=S)NC1c1cc(Cl)c(OC(C)C)c(Cl)c1 (stereo unspecified)	1	0.71µM*	3	-19%	17%	?
COc1ccc(-c2nc3c(c4c2C[C@H](c2ccccc2)OC4)CN(S(=O)(=O)c2ccc(Cl)c4nonc24)CC3)c(C)c1	.	?	.	-3%	3%	-7%[11.4 µM]
COc1c2c(nc3ccccc13)O[C@H]([C@@](C)(O)CO)C2	-3[20.6 µM]	-7%[20.9 µM]	.	-1%	-2%	0%[25.6 µM]
COc1ccc(C(=O)Cn2nnc(-c3ccccc3NC(=O)C3CCCCC3)n2)cc1	-1	0.28µM*	15	-13%	38%[38.3 µM]	9%
C=CCC(C)(O)c1ccsc1 (stereo unspecified)	.	6%	.	-3%	-3%	.
CCCOC(=S)N/C(=N\S(=O)(=O)c1ccccc1)c1ccccc1	-3	14µM*	-22	28µM*	6%[38.3 µM]	1%
O=C(CSc1nnc(-c2ccccc2)o1)N1CCc2ccccc2C1	3	-9%	7	?	-1%[38.3 µM]	-2%
SMILES	IMPase cell inh	ALDH1A1 inh	PNC inhibitor	HPGD block	IMPase Li inh	ALOX12 inhib
CCOC(=O)c1ccc(NS(=O)(=O)c2ccc3c(c2)CCN3C(=O)CC)cc1	4	.	.	.	.	.
CCOc1cccc(OCCCn2c(-c3ccc(Br)cc3)nc3ccccc3c2=O)c1	-14	.	.	.	.	.
COc1ccc(COC(=O)N/N=C2/C[C@@H](O)[C@@H](O)[C@@H]3[C@@H]4C(=O)N([C@@H](C)c5ccccc5)C(=O)[C@H]4CC[C@H]23)cc1	.	4%[13.5 µM]	.	.	.	.
N#CC1=C(SCc2ccccc2)NC(=O)CC1c1ccco1 (stereo unspecified)	8	22µM*	-2	-28%	14%[38.3 µM]	-10%
C[C@@](O)(CNS(=O)(=O)c1ccccc1)c1ccccc1	.	-3%[13.5 µM]	.	-3%	-2%	-2%[11.4 µM]
COc1cc(/C=N/NC(=O)c2cccnc2)ccc1OS(=O)(=O)c1ccc(C)cc1	.	3.5µM*	28	-19%	8%	1%
C=CCn1c(-c2cccc([N+](=O)[O-])c2)n[nH]c1=S	.	?	.	.	-11%	.
COc1ccc(Br)cc1CNC(=O)CCc1nc(-c2ccccc2F)no1	-1	?	9	-6%	1%[38.3 µM]	?
C/C(=N\NC(=O)c1cccs1)c1ccc2c(c1)OCO2	.	2%	.	.	2%	.
COc1ccc2cc(CN(CC3CCCO3)C(=S)Nc3ccccc3)c(=O)[nH]c2c1 (stereo unspecified)	.	7.1µM*	.	.	3%	.
CCOC(=O)c1c(NC(=O)CC2SC(N)=NC2=O)sc2c1CCC(C)C2 (stereo unspecified)	.	16µM*	45	-24%	11%	-3%
O=C(Nc1nnc(COc2ccc(F)cc2)s1)c1cccs1	-2	1%	?	-20%	11%	-2%
N#Cc1cc2c(nc1SCC(=O)N1CCCCC1)CCCCC2	-2	22µM*	13	25µM*	-6%[38.3 µM]	-10%
COc1ccc(CNS(=O)(=O)c2ccc(F)c(C(=O)Nc3ccccc3OC)c2)cc1	.	?	.	.	-5%	.
Cc1nc(CCN2C(=O)c3ccccc3C2=O)cs1	-6	-5%	-111*	-6%	-1%[38.3 µM]	1%
C[C@@](N)(Cc1c[nH]c2ccccc12)C(=O)O	.	-3%[13.5 µM]	.	-1%	4%	2%[11.4 µM]
COc1ccc2c(c1)sc1nc(-c3ccccc3)cn12	0	-11%	-96*	-18%	-2%[38.3 µM]	-4%
C=C(C)CC1(c2ccccc2)Oc2ccccc2-c2nc3cc(Cl)c(Cl)cc3nc21 (stereo unspecified)	.	-17%[13.5 µM]	.	.	.	.
CCOC(=O)C(C(=O)Nc1nccs1)C1CCCCC1 (stereo unspecified)	-5	3%	6	1%	-3%[38.3 µM]	-4%
COc1ccc(NC(=O)Cn2nnc(-c3ccccc3NC(=O)C3CC3)n2)cc1	17	0%	-104*	.	.	-10%
